Reference: PubChem BioAssay (NCATS)
Results filed as inconclusive are left out. Unless noted, calls follow the shape of the dose curve; as a rule, active = well fitted curve in either direction with a large enough effect (not every such curve was filed as active); inconclusive = small, poorly fitted or top-dose-only effect, or another doubt; inactive = flat fitted curve, though single readings scatter.

Experiments:
[1] = AP1 Signaling Pathway (AID 357); conditions: ME-180 AP-1-bla reporter, EGF-induced, beta-lactamase ratio, 5 h; at 17.2 µM (top of the series) unless noted;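 also: ME-180 reporter cells stimulated with EGF at its EC50 level; % is scaled to controls: 0 for no effect and ±100 for the full control effect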
Method in brief: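 Read-out was the 460nm/530nm emission ratio (excitation 405nm) after CCF4 loading for 2.5 hours at room temperature. Cells carried an AP-1-driven beta-lactamase reporter, were stimulated with EC50 EGF plus compound for 5 hours, and AC50 values came from titrations.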

[2] = NFAT Signaling Pathway (AID 444); conditions: Jurkat NFAT-bla M1, carbachol, beta-lactamase ratio, 5 h; at 17.2 µM (top of the series) unless noted;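 also: carbachol stimulus at about its EC50 of 1 µM final; % is scaled to controls: 0 for no effect and ±100 for the full control effect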
Method in brief: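 Jurkat cells carrying an NFAT-driven β-lactamase reporter and co-transfected muscarinic M1 receptor were treated with compound plus carbachol (1 uM final, an EC50 level) for 5 h at 37 °C. CCF4 loading followed for 1 h at RT; 460/530 nm ratio gave %activity.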

[3] = Stat Signaling Pathway (AID 446); conditions: ME-180 SIE beta-lactamase reporter, IL-6 stimulated, 5 h; at 17.2 µM (top of the series) unless noted;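 also: ME-180 cervical cancer cells given 40 pM IL-6 alongside compound; SIE-controlled beta-lactamase reporter measured as 460/530 nm FRET emission ratio; % is scaled to controls: 0 for no effect and ±100 for the full control effect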
Method in brief: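 ME-180 SIE-bla cells; overnight plating; cpd + IL-6 40 pM, 5 h, 37 C; LiveBLAzer 2.5 h RT; 460/530 nm emission ratio. Normalized to 300 pM IL-6 and 125 nM JAK inhibitor controls.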

[4] = target: Glucocorticoid receptor (Homo sapiens) (UniProt P04150); experiment: GR-GFP Redistribution (AID 450;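 active = compounds whose dose series gives a full or clear partial fitted curve of increased nuclear translocation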; also: potency is read from the fitted curve at half-maximal effect)
Chain of Glucocorticoid receptor (Homo sapiens) (P04150 whole entry, looked up): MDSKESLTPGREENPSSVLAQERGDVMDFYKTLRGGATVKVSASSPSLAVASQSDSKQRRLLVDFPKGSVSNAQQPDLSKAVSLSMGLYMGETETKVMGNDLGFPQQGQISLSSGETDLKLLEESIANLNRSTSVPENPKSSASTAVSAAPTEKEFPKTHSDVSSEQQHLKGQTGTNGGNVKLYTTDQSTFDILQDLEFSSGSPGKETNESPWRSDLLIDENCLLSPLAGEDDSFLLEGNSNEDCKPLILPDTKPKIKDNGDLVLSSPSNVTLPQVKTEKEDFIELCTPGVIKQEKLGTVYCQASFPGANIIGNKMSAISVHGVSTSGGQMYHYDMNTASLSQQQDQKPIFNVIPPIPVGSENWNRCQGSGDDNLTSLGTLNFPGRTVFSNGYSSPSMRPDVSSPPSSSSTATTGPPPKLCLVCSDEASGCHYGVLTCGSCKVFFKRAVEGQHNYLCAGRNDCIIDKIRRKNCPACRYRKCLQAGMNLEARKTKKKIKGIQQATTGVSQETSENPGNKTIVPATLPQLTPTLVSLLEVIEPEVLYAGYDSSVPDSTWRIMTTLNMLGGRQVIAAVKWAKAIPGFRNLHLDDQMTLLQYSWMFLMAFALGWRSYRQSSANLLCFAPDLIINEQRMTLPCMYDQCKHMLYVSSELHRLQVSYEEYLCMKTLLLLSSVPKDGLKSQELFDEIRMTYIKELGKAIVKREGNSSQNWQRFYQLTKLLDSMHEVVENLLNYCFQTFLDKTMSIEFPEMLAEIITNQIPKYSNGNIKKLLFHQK

CC(NC(=O)Nc1nccs1)(C(F)(F)F)C(F)(F)F
inactive: activity change, negative = inhibition [1] 4.62% | activity change, negative = inhibition [2] 15.9% | activity, negative = inhibition [3] 5.57% | Potency [4] > 20.6 µM

CCCOc1cccc(C2C(C(=O)c3ccc(C)o3)=C(O)C(=O)N2CCCN(C)C)c1 (stereo unspecified)
inactive: activity change, negative = inhibition [1] -10.8% | activity change, negative = inhibition [2] 10.1% | activity, negative = inhibition [3] 5.19% | Potency [4] > 20.6 µM

CSc1nnc(N(CCC#N)CCC#N)s1
inactive: activity change, negative = inhibition [1] 2.14% | activity change, negative = inhibition [2] 21.3% | activity, negative = inhibition [3] 2.15% | Potency [4] > 20.6 µM

CC1(C)Cc2c(oc3ncn4ncnc4c23)CO1
inactive: activity change, negative = inhibition [1] -9.2% | activity change, negative = inhibition [2] -1.16% | activity, negative = inhibition [3] 7.25% | Potency [4] > 20.6 µM

COc1ccc(/C(O)=C2\C(=O)C(=O)N(Cc3ccco3)C2c2cc(OC)ccc2OC)cc1 (stereo unspecified)
inactive: activity change, negative = inhibition [1] 8.52% | activity change, negative = inhibition [2] -18% | activity, negative = inhibition [3] -17.9% | Potency [4] > 20.6 µM

CC(C)c1nc(N2CCOCC2)c(C#N)c2c1CCC2
inactive: activity change, negative = inhibition [1] -24.1% | activity change, negative = inhibition [2] -23.6% | activity, negative = inhibition [3] -8.37% | Potency [4] > 20.6 µM

CC1N(O)C(c2ccc(Cl)cc2Cl)N(O)C1(C)C (stereo unspecified)
inactive: activity change, negative = inhibition [1] -0.0716% | activity change, negative = inhibition [2] -14.6% | activity, negative = inhibition [3] 2.16% | Potency [4] > 20.6 µM

CC(C)(C)NC(=O)/C=N/O
inactive: activity change, negative = inhibition [1] 10.5% | activity change, negative = inhibition [2] 23.2% | activity, negative = inhibition [3] 3.21% | Potency [4] > 20.6 µM

c1ccc(-n2ncc3c(N4CCCC4)ncnc32)cc1
inactive: activity change, negative = inhibition [1] -17.5% | activity change, negative = inhibition [2] 14.9% | activity, negative = inhibition [3] -6.73% | Potency [4] > 20.6 µM

CN(C)c1nc2n(c(=O)n1)C(C#N)CS2 (stereo unspecified)
inactive: activity change, negative = inhibition [1] -5.05% | activity change, negative = inhibition [2] 3.5% | activity, negative = inhibition [3] 5.84% | Potency [4] > 20.6 µM

CCCOc1ccc(N2C(=O)CC(N(CCC)C(=O)CCC(=O)O)C2=O)cc1 (stereo unspecified)
inactive: activity change, negative = inhibition [1] 3.59% | activity change, negative = inhibition [2] 18.7% | activity, negative = inhibition [3] 6.31% | Potency [4] > 20.6 µM

Clc1ccccc1-c1nn2c(-c3ccccn3)nnc2s1
inactive: activity change, negative = inhibition [1] -2.63% | activity change, negative = inhibition [2] -11.1% | activity, negative = inhibition [3] 12.8% | Potency [4] > 20.6 µM

CN1CCc2c(n(CC(O)CN3C(=O)c4ccccc4S3(=O)=O)c3ccccc23)C1=O (stereo unspecified)
inactive: activity change, negative = inhibition [1] 27.1% | activity change, negative = inhibition [2] 6.52% | activity, negative = inhibition [3] -6.51% | Potency [4] > 20.6 µM

CCN(CC)CCN1C(=O)C(O)=C(C(=O)c2cc3ccccc3o2)C1c1cccnc1 (stereo unspecified)
inactive: activity change, negative = inhibition [1] 4.98% | activity change, negative = inhibition [2] -3.08% | activity, negative = inhibition [3] 2.38% | Potency [4] > 20.6 µM

CN1C(=O)NC(c2ccccc2)C2=C1CN(Cc1ccccc1)C2=O (stereo unspecified)
inactive: activity change, negative = inhibition [1] -1.08% | activity change, negative = inhibition [2] 1.92% | activity, negative = inhibition [3] -9.01% | Potency [4] > 20.6 µM

Cc1ccc(NC(=O)c2cc(N3CCOCC3)nc3ccccc23)cc1
inactive: activity change, negative = inhibition [1] -15.5% | activity change, negative = inhibition [2] 19.3% | activity, negative = inhibition [3] -12.2% | Potency [4] > 20.6 µM

CCCCCOc1ccc(C(=O)NCC(=O)NCC(=O)OCC)cc1
inactive: activity change, negative = inhibition [1] -2.64% | activity change, negative = inhibition [2] -2.75% | activity, negative = inhibition [3] -0.468% | Potency [4] > 20.6 µM

Cc1ccc(-c2nn(C)c(=O)c3ccccc23)cc1CNC(=O)CSc1nc2ccccc2o1
inactive: activity change, negative = inhibition [1] -10.6% | activity change, negative = inhibition [2] -12.2% | activity, negative = inhibition [3] -16.9% | Potency [4] > 20.6 µM

O=C(Nc1ccccc1)c1cc(N2CCOCC2)nc2ccccc12
inactive: activity change, negative = inhibition [1] 2.4% | activity change, negative = inhibition [2] 13.1% | activity, negative = inhibition [3] 1.13% | Potency [4] > 20.6 µM
